# In the library only some 17% were active in any assay of this set; here they are far more common.
# TDP1 cell noCPT: qHTS for Inhibitors of human tyrosyl-DNA phosphodiesterase 1 (TDP1): qHTS in cells in absence of CPT | hit rate 15% among 420,000 | Potency, µM (series often up to 46.2 µM), for the others: at the top dose activity change, negative = growth inhibition, most hits filed as inhibitors | DT40 Tdp1-/- hTDP1 cells, no CPT, ATP luminescence, 48 h | AID 686978, 2013; note: % is set by controls: 0 for no effect and ±100 for the full control effect; nearly all actives have a fitted effect of over 55% in size
#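 No-CPT arm: Tdp1-/-;hTDP1 DT40 cells (400/well) plus compounds, incubated ≥48 hr at 37 °C. Readout CellTiter-Glo luminescence.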
# DT40 TDP1 CPT: growth inhibition of DT40 Tdp1-/-;hTDP1 cells with camptothecin (screen for TDP1 inhibitors). hit rate 12% among 420,000. chicken DT40 Tdp1-/-;hTDP1 cells + 20 nM CPT, ATP luminescence, 48 h. Potency, µM (series often up to 46.2 µM), for inactives: at the top dose activity change, negative = growth inhibition, most hits filed as inhibitors; note: % is set by controls: 0 for no effect and ±100 for the full control effect; nearly all actives have a fitted effect of over 55% in size
#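 Cell growth measured by CellTiter-Glo luminescence after a minimum 48 h, 37 C compound exposure with 20 nM CPT in Tdp1-knockout DT40 cells stably expressing hTDP1, seeded 400/well; qHTS titration format.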
# ClpP mod: qHTS Assay for Activators of ClpP; Potency, µM (doses to about 57.5 µM), for the others: top-dose activity change, negative = active; purified B. subtilis ClpP, FRET peptide cleavage, 20 min; hit rate 1.9% among 340,000; active = well fitted falling curve with a large enough effect; inconclusive = small, poorly fitted or top-dose-only effect; inactive = no such curve, though single readings can be large or run the other way; note: the source files actives as falling curves though it sought activators and does not explain the sign; nearly all actives have a fitted effect of over 65% in size
#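 FRET quenching reversal measured ClpP activation: 10 microg/mL B. subtilis ClpP at pH 8 with the FRET-FV decapeptide, read at 430 nm after 320 nm excitation. The 20-min minus 0-min signal was scaled between DMSO/no-enzyme wells and ADEP (5.8 microM final).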
# TDP1 block: TDP1 (human) enzyme inhibition | Q9NUW8 | recombinant TDP1, AlphaScreen DNA substrate cleavage | Potency, µM (top dose mostly 130 µM), without a hit: at the top dose activity change, negative = inhibition, usual class: inhibitors | hit rate 0.28% among 350,000 | AID 485290; note: % is set by controls: 0 for no effect and ±100 for the full control effect; nearly all actives have a fitted effect of over 40% in size
#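 E. coli-derived human Tdp1, 1 nM final. Cpd preinc 15 min RT; substrate 15 nM final, 5 min RT; AS bead mix 10 ug/ml final, 10 min RT. Signal loss = tyrosine-FITC cleavage. No-enzyme wells = max signal.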
# An asterisk follows results filed as active; ? = inconclusive; · = not tested or not shown; [ ] = remark or other dose. Unless noted, calls come from the whole dose curve; as a rule, active = well fitted curve in the direction sought with a large enough effect; inconclusive = small, poorly fitted or top-dose-only effect, or another doubt; inactive = no such curve, though single readings can be large; an effect the other way counts as inactive or inconclusive. Potency is the fitted concentration of half-maximal effect.
SMILES,TDP1 cell noCPT,DT40 TDP1 CPT,ClpP mod,TDP1 block
O=C1C=C(Nc2cccnc2)c2ccccc2C1=O,7.31µM*,7.31µM*,-3.4%,·
CC(C)Cn1c(SCc2cccc(F)c2)nc2ccsc2c1=O,29.1µM*,14.6µM*,-3.5%,-7.4%
COCCNc1nc(Nc2ccc(C)cc2C)c2sc(-c3ccccc3)cc2n1,18.4µM*,25.9µM*,?,·
COC(=O)[C@H](C(C)C)N(Cc1ccccc1)S(=O)(=O)CCNC1CCCC1,?,25.9µM*,0.8%,0.3%[56.1 µM]
O=C(Nc1cc(C(=O)N2CCN(c3ccccc3O)CC2)ccc1Cl)c1cccs1,?,?,-2.7%,2.0%
CCN(CC)C(=O)Cn1cc(C(=O)C(=O)N2CCN(c3ccc([N+](=O)[O-])cc3)CC2)c2ccccc21,7.31µM*,6.51µM*,1.1%,4.6%
CN(C)c1ccc(N=Nc2ccc(S(N)(=O)=O)cc2)cc1,-15.5%,8.1%,·,-17.7%
OCCCNc1nc(-c2ccc(Cl)cc2)nnc1-c1ccc(Br)cc1,20.6µM*,23.1µM*,-1.6%,0.0%
CC(N)c1csc(Nc2ccc(C(=O)c3ccccc3)cc2)n1 (stereo not drawn),?,?,-3.7%,·
CC(=O)c1ccc(NC(=S)NCc2ccc(Cl)cc2Cl)cc1,23.1µM*,?,-0.1%,0.0%
Cc1cc(NC(=O)CSCC(=O)N(C)Cc2c(F)cccc2Cl)no1,-3.7%,0.6%,1.2%,6.3%
O=[N+]([O-])c1cc(CN2CCCCCC2)ccc1O,-11.2%,6.3%,-14.6%,·
CCOC(=O)c1c(C)nc2sc(C(N)=O)c(N)c2c1-c1ccc(OC)cc1,20.6µM*,?,-1.7%,-1.0%
CC(C)NC(=O)c1nn(C)c2c1CS(=O)(=O)c1ccccc1-2,0.4%,-20.1%,-3.7%,2.6%
COC(=O)C/C=C\[C@@H](C)[C@@H](CO)NS(=O)(=O)c1ccc(C)cc1,·,·,·,4.8%[21 µM]
O=C(NN=C(c1ccccc1)c1ccccn1)c1ccccc1,0.92µM*,1.03µM*,1.3%,3.5%
CCOC(=O)C1CCN(C(=O)CSc2ccccc2Cl)CC1,2.4%,10.2%,·,2.6%
CCCCCc1nnc(NC(=O)c2cccc(S(=O)(=O)N3CCOCC3)c2)s1,-40.1%,-16.7%,-3.4%,0.9%[56.1 µM]
Cc1cccc(-c2noc(CCCC(=O)NCc3ccco3)n2)c1,16.4µM*,14.6µM*,0.6%,6.1%
Cc1cccc(C)c1NC(=O)C(CCc1ccccc1)n1c(=O)c(-c2ccccc2)nc2ccccc21 (stereo not drawn),4.11µM*,3.26µM*,-12.6%,·
CN(CC(=O)Nc1cccc(F)c1)C(=O)c1ccccc1Cc1ccccc1,?,?,-0.6%,·
NC(=O)c1cc([N+](=O)[O-])c(Cl)cc1NCc1ccncc1,?,?,0.6%,0.2%
Cc1cccc(CNC(=O)c2ccc3c(c2)N(C)C(=O)C2CCCCN32)c1 (stereo not drawn),?,13µM*,-26.3%,1.8%
CCCc1nc2ccc(C(=O)OC)cn2c1Cc1ccccc1C(F)(F)F,16.4µM*,?,-19.4%,·
Cc1ccc(NC(=O)C(=O)NCC(c2cccnc2)N2CCOCC2)cc1Cl (stereo not drawn),?,?,-0.3%,1.3%
SMILES,TDP1 cell noCPT,DT40 TDP1 CPT,ClpP mod,TDP1 block
O=C(Nc1ccccc1)N1CC=C(c2ccc(F)cc2)CC1,13µM*,?,-10.1%,-5.6%
CCCCCCCCCCC[N+](C)(C)CC/C=C1/c2ccccc2Sc2ccc(Cl)cc21,2.59µM*,5.8µM*,-5.3%,·
CCOc1ccc(NS(=O)(=O)c2ccc(NS(=O)(=O)c3ccccc3)cc2)cc1,-12.9%,-26.0%,-3.8%,6.6%
O=C(OCc1ccccc1)N1C[C@H](O)[C@H](O)C[C@@H]1c1c(Cl)cccc1Br,-12.6%,-16.7%,1.1%,·
CC(Nc1cc(N2CCN(C(=O)C(C)(C)C)CC2)ccc1[N+](=O)[O-])c1ccccc1 (stereo not drawn),23.1µM*,?,0.7%,7.9%
COc1ccc(/C(C)=N/NC(=O)CNC(=O)c2cccnc2)cc1,0.4%,14.0%,·,·
Cc1ccc(-c2nn(C)c(=O)c3ccccc23)cc1S(=O)(=O)N1CCCC1,?,14.6µM*,0.3%,4.3%
CC(=O)c1cccc(NC(=S)NCc2ccccc2)c1,-14.8%,-2.9%,-0.3%,·
CN(C)S(=O)(=O)n1cc(/C=C(\NC(=O)c2ccccc2)C(=O)NCCCn2ccnc2)c2ccccc21,-26.7%,-21.0%,0.1%,7.9%
O=C(NCC1CCCO1)c1onc(CSc2ccc(F)c(F)c2)c1C(=O)O (stereo not drawn),40.0%,2.1%,0.9%,4.1%
OC(c1ccccc1)c1ncc(-c2cccc(F)c2)[nH]1 (stereo not drawn),-15.2%,-4.5%,0.2%,·
COc1cc(C(=O)N2CCN(c3cccc(C(F)(F)F)c3)CC2)ccc1OCC(=O)N1CCOCC1,20.6µM*,23.1µM*,-0.3%,·
CC(=O)Nc1ccc(NC(=O)[C@@H](NC(=O)N2C[C@H]3C[C@@H](C2)c2cccc(=O)n2C3)C(C)C)cc1,-2.6%,0.2%,-3.1%,·
CN(Cc1ccccc1)C(=O)C1CCN(S(=O)(=O)Cc2ccccc2)CC1,-19.9%,-2.0%,-0.9%,2.9%
Cc1nn(-c2ccccc2)c2sc(C(=O)N3CCCCC3)cc12,?,?,-3.7%,-2.0%
COc1ccc(C(=O)/C=C/C(=O)N(CC(=O)NC2CCCCC2)Cc2cccs2)c(O)c1,3.26µM*,1.64µM*,5.2%,1.2%
COc1cccc(NC(=S)NCCC(c2ccccc2)c2ccccc2)c1,13µM*,20.6µM*,0.9%,5.9%
CC(C)c1ccc(NC(=O)Nc2nc(C(N)c3ccccc3Cl)cs2)cc1 (stereo not drawn),10.3µM*,13µM*,1.0%,·
COc1ccccc1Nc1nc(-c2ccccc2)nc2ccccc12,?,?,-19.6%,·
CCCCNC(=O)C(CC)Sc1nnc(-c2cccc(F)c2)c(-c2cccc(F)c2)n1 (stereo not drawn),?,16.4µM*,-2.4%,5.4%
Cc1nc(=O)c(-c2ccccc2)c(C)n1-c1ccccc1Cl,-11.5%,2.7%,1.3%,·
CCOC(=O)C(C(=O)OCC)C(=O)c1cccc2ccc3ccccc3c12,-6.6%,-16.3%,-5.0%,·
O=C(CCc1nnc(-c2ccc3c(c2)OCO3)o1)NCCc1ccccc1F,?,16.4µM*,-1.3%,1.9%
CCNc1nnc(SCC(=O)N2c3ccccc3NC(=O)CC2C)s1 (stereo not drawn),-12.3%,2.8%,-1.3%,-0.2%
O=C1NC[C@H](Cc2ccccc2)N(C[C@H]2CCCN2C[C@H](Cc2ccccc2)N2C[C@H](Cc3ccc(O)cc3)N(CCc3ccccc3)C(=O)C2=O)C1=O,?,?,0.2%,·
COc1cc(-c2cc(NC(C)=O)c3ncc(-c4ccc(F)cc4)n3c2)cc(OC)c1OC,14.6µM*,?,1.8%,·
